Three compounds from PubChem BioAssay AID651871 (Sanford-Burnham Center for Chemical Genomics, 2012) can be followed below.

Where “and” joins values, the source holds several entries; their conditions need not be identical. Identical values can stand only once.

The experiment relates to HL-1. Briefly: protection of cardiomyocytes from stress damage, SAR follow-up, cell-based, panel, H9c2 and HL-1, ATP luminescence, set 2 (AID 651871).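 Also: cells exposed to stressor for 2 h before ATP readout; reference of the scale not given here.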 The following applies: H9c2/HL-1 cardiomyocytes, 2-deoxyglucose stress, with 2-deoxyglucose; run 1, at 79 µM (top of the series).
On to `CCOC(=O)c1cccc(NC(=O)CNC(=O)c2cc(-c3cc(OC)c(OC)c(OC)c3)nc3ccccc23)c1`, for which the activity (protection/inhibition) was 101%.

As for `COc1ccc2nc(-c3cc(OC)c(OC)c(OC)c3)cc(C(=O)NCC(=O)Nc3ccc(C(C)=O)cc3)c2c1`, the activity (protection/inhibition) amounted to 115%.

For the compound `COc1ccc2c(c1OC)C(=O)N1c3ccccc3C(=O)N(Cc3cccc(Cl)c3Cl)C21` (stereo not drawn), the activity (protection/inhibition) is 41.2% and 40.9% and -9.68%.
